Experimental data as given in PubChem BioAssay (EPA / NIEHS).
Calls of active or inactive are those of the source. Rule for the calls: active = hit-call score of the fitted dose curve at least 0.9, where 1 is the maximum; inactive = score below 0.9.

Target: Myc proto-oncogene protein (Homo sapiens) (UniProt P01106)
Assay: ATG_Myc_CIS: Attagene CIS-FACTORIAL HepG2 Assay for human Myelocytomatosis (Myc) Proto-Oncogene Transcription Factor (AID 2282990)
Settings: HepG2, Attagene cis-reporter transcription factor activity; actives raise or lower the signal
Description: ATG_CIS is a cell-based, multiplexed-readout assay that uses HepG2, a human liver cell line, with measurements taken at 24 hours after chemical dosing in a 24-well plate.ATG_Myc_CIS is one of 52 assay component(s) measured or calculated from the ATG_CIS assay. It is designed to make measurements of mRNA induction, a form of inducible reporter, as detected with fluorescence intensity signals by Reverse transcription polymerase chain reaction (RT-PCR) and Capillary electrophoresis technology.Data from the assay component ATG_Myc_CIS was analyzed into 1 assay endpoint. This assay endpoint, ATG_Myc_CIS, was analyzed with bidirectional fitting relative to DMSO as the negative control and baseline of activity. Using a type of inducible reporter, measures of mRNA for gain or loss-of-signal activity can be used to understand the reporter gene at the transcription factor-level as they relate to the gene MYC. Furthermore, this assay endpoint can be referred to as a primary readout, because this assay has produced multiple assay endpoints where this one serves a reporter gene function. To generalize the intended target to other relatable targets, this assay endpoint is annotated to the dna binding intended target family, where the subfamily is basic helix-loop-helix leucine zipper.
Human liver HepG2 cells are transiently transfected with multiple reporter transcription units (MRTUs) in 6-well plates using FuGene 6 reagent (Roche; 3 ml FuGene/1 mg DNA). The MRTU constructs are regulated by a cis-regulating element (promoter). […] A major difference between the CIS and TRANS system is that in CIS activities of endogenous TFs are measured, whereas the TRANS assay evaluates changes in activities of exogenous, chimeric NR-Gal4 proteins. […] At the end of 24 hour incubation, total RNA was isolated using TriZol reagent (Invitrogen). The isolated RNA is then reverse-transcribed using oligo(dT) primer and Mo-MLV reverse transcriptase (Invitrogen) with DNAse I (Ambion) treatment for 30 min. The one-tenth of the produced cDNA was amplified by PCR using Taq DNA polymerase (Invitrogen) and two reporter sequence-specific primers. The PCR products were fluorescently labeled by primer extension with 6-arboxyfluorescein (6-FAM) 5'-labeled reporter sequence-specific primer (2 min at 95 C, 20 s at 68 C and 10 min at 72 C) and these products were digested with 5U of HpaI (New England Biolabs) for 2h at 37 C. The fragments were purified using Qiaquick PCR columns (Qiagen), analyzed on an ABI 3130xL genetic analyzer (Applied Biosystems) with peak positions identified by using a set of X-rhodamine (ROX)-labeled MapMarker1000 molecular weight standards (BioVentures). The raw capillary electrophoresis data was processed using Attagraph software (Attagene).

Chain of Myc proto-oncogene protein (Homo sapiens) (P01106 whole entry, looked up): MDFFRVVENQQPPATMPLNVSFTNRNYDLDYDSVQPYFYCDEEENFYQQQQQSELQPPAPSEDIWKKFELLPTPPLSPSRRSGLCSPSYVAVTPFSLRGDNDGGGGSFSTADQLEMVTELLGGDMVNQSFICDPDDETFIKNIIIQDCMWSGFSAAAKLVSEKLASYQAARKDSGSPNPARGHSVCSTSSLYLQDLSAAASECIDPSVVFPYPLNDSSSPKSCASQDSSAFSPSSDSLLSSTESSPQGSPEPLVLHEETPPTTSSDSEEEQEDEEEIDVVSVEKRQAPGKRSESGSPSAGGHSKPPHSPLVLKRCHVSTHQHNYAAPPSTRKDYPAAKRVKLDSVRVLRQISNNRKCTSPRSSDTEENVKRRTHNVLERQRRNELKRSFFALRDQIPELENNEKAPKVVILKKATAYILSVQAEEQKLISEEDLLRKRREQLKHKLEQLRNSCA

| Structure (SMILES) | outcome |
| --- | --- |
| O=c1[nH]c(=O)n(Cl)c(=O)n1Cl | inactive |
| O=C(NC(=O)c1c(F)cccc1F)Nc1ccc(Cl)cc1 | inactive |
| Cc1cc(C(F)(C(F)(F)F)C(F)(F)F)ccc1NC(=O)c1cccc(I)c1C(=O)NC(C)(C)CS(C)(=O)=O | inactive |
| O=C(CBr)c1ccc(O)cc1 | inactive |
| CNC(=O)O/N=C/C(C)(C)S(C)(=O)=O | inactive |
| BrCCCCBr | inactive |
| O=NN1CCCCCC1 | inactive |
| CCOC(=O)CCN(SN(C)C(=O)Oc1cccc2c1OC(C)(C)C2)C(C)C | inactive |
| Nc1c(Oc2ccccc2)cc(O)c2c1C(=O)c1ccccc1C2=O | inactive |
| OCCCCO | inactive |
| CCCCCCCCCCBr | inactive |
| O=C(N[C@H]1CN2CCC1CC2)c1ccc2c(c1)OCCO2 | inactive |
| O=NN1CCOCC1 | inactive |
| Cc1cccc(N=Nc2ccc(N(C)C)cc2)c1 | inactive |
| CCOc1cc(C=O)ccc1O | inactive |
| C[C@]12CC[C@@H](O)C[C@@H]1CC[C@@H]1[C@@H]2CC[C@]2(C)C(=O)CC[C@@H]12 | inactive |
| CCC(C)(C#N)N=NC(C)(C#N)CC (stereo not given) | inactive |
| CCCSP(=S)(OCC)Oc1ccc(SC)cc1 (stereo not given) | inactive |
| O=C(CCl)Nc1ccccc1 | inactive |
| Cc1ccc(OP(=O)(Oc2ccc(C)cc2C)Oc2ccc(C)cc2C)c(C)c1 | inactive |

| Structure (SMILES) | outcome |
| --- | --- |
| Brc1c(Br)c(Br)c(Oc2c(Br)c(Br)c(Br)c(Br)c2Br)c(Br)c1Br | inactive |
| CC(c1ccc(O)cc1)c1ccc(O)cc1 | inactive |
| C#CCO | inactive |
| Oc1ccc(Cc2ccc(O)cc2)cc1 | inactive |
| CC(c1ccccc1)(c1ccc(O)cc1)c1ccc(O)cc1 | inactive |
| Nc1nc(N)nc(Cl)n1 | inactive |
| O=c1nc(O)n(Cl)c(=O)n1Cl | inactive |
| Oc1c(Cl)cc(Cl)cc1Cl | inactive |
| O=NN1CCCCCCC1 | inactive |
| Cc1cccc(C)c1NC(=O)CN1CCCC1=O | inactive |
| O=C(O)c1cc(I)cc(I)c1I | inactive |
| CCCSP(=S)(OCC)Oc1ccc(Cl)cc1Cl (stereo not given) | inactive |
| CCCCN(CCCC)C(=S)S | inactive |
| CCC[CH2][Sn]([CH2]CCC)([CH2]CCC)[CH2]CCC | inactive |
| O=C(NC(=O)c1c(F)cccc1F)Nc1cc(Cl)c(Oc2ncc(C(F)(F)F)cc2Cl)c(Cl)c1 | inactive |
| CC(C)(C#N)N=NC(C)(C)C#N | inactive |
| O=S(=O)(F)C(F)(F)C(F)(F)C(F)(F)C(F)(F)F | inactive |
| O=S1OC[C@@H]2[C@H](CO1)[C@]1(Cl)C(Cl)=C(Cl)[C@@]2(Cl)C1(Cl)Cl (stereo not given in full) | inactive |
| CCOC(=O)CC(=O)CCl | inactive |
| CCOP(=O)(OCC)OC(=CCl)c1ccc(Cl)cc1Cl | inactive |
